# Values joined by “and” are separate entries in the source; they are usually repeats but may differ in a detail not shown here. Identical values can stand only once. Inconclusive results are not listed. Active and inactive are the calls of the source. Unless noted, the rule behind the calls is not given here.
# Key:
# [1] = altered dexamethasone sensitivity, NF-kB reporter, cell-based, luciferase, IL-1B stimulus (AID 624486); conditions: IL-1B + dexamethasone, luminescence; percent of negative control (+Dex): actives lie on both sides, concentration not given here; z-score: measured here: IL-1B alone, no Dex;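 for percent of negative control (+Dex): 100% = mean signal of vehicle control wells on the plate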
# [2] = C. elegans survival during P. aeruginosa infection – whole organism (AID 651566);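 note: tested at 14 µM; sign flipped so higher z means a lower ratio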; conditions: C. elegans killed by P. aeruginosa, survival ratio
# [3] = pro-inflammatory signaling induction in mouse macrophages – cell-based, murine, luminescence (AID 652131); conditions: murine macrophage pro-inflammatory reporter, stronger effect = higher value
# [4] = inducers of IRF3 signaling, differentiated THP-1 – cell-based, PMA-stimulated THP-1, luminescence (AID 1053176); conditions: PMA-differentiated THP-1, IRF3 reporter luminescence; stronger effect = higher value
# [5] = system: Aerobactin synthetase IucA (Klebsiella pneumoniae); assay: inhibition of K. pneumoniae IucA enzyme – biochemical, Tocris library, absorbance (AID 1345561); conditions: purified IucA enzyme assay, absorbance (OD) read-out; stronger effect = lower value;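 tested at 8 µM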;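 note: 100% = enzyme without compound and 0% = no enzyme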
# [6] = viability loss in pontine glioma line – cell-based, SU-DIPG-XVII, MIPE5.0, CellTiter-Glo, qHTS, dose response (AID 1347060; cut-off not given, nearly all actives have AC50 up to about 26 µM;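 note: cells exposed to compound for 48 hours before viability readout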); conditions: CellTiter-Glo ATP luminescence
# [7] = viability loss in pontine glioma line – cell-based, JHH-DIPG-1, MIPE4.0, CellTiter-Glo, qHTS, dose response (AID 1347062; cut-off not given, nearly all actives have AC50 up to about 27 µM;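 note: cells exposed to compound for two days before readout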); conditions: JHH-DIPG-1 viability, CellTiter-Glo ATP luminescence
# [8] = viability loss in pontine glioma line – cell-based, SU-DIPG-IV, MIPE4.0, CellTiter-Glo, qHTS, dose response (AID 1347063; cut-off not given, nearly all actives have AC50 up to about 30 µM;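 note: compound exposure lasted 48 hours before the viability readout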); conditions: CellTiter-Glo ATP luminescence
# [9] = viability loss in pontine glioma line – cell-based, SU-DIPG-XXV, MIPE5.0, CellTiter-Glo, qHTS, dose response (AID 1347065; cut-off not given, nearly all actives have AC50 up to about 26 µM;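 note: cells exposed to compound for 48 hours before ATP readout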); conditions: CellTiter-Glo ATP luminescence
# [10] = viability loss with induced miR-34 in A549 – imaging, A549 dox-inducible miR-34, nuclei and caspase counts, primary screen (AID 1347080;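 active = compounds whose cell count with miR-34 switched on is under 0.7 times the count with it off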); conditions: A549 miR-34 inducible, Hoechst nuclei count, 48 h
# [11] = MELAS cybrid and Rieske KO viability enhancers – cell-based, MELAS cybrids, Rieske KO mouse fibroblasts, CellTiter-Glo, primary screen (AID 1508586;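 active = mean z-score across replicates of 1.96 or higher in either the MELAS or the Rieske mutant cell line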;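 note: z relative to plate mean and SD of compound and empty wells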); conditions: low glucose
# [12] = galactose survival enhancers in mitochondrial complex I cybrids – cell-based, galactose medium, ATP luminescence, primary screen (AID 1645843;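 active = z-score of at least 1.8 in each of two replicates, scored against plate mean and spread of sample wells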;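 note: positive z means more ATP and so rescue of galactose-driven cybrid death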); conditions: complex I mutant cybrid cells, 72 h, stronger effect = higher value
# [13] = liver-stage malaria parasite load reduction – cell-based, known kinase inhibitor set, luminescence, hepatoma host viability (AID 624392); conditions: Plasmodium liver stage in hepatoma cells, luciferase luminescence, concentration not given here; liver cell % of control: measured here: host liver cell viability; parasite % of control: stronger effect = lower value;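 note: infected cells incubated roughly two days before readout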
# [14] = target: Cellular tumor antigen p53 (Homo sapiens) (UniProt P04637); assay: GFP-p53 level modulators in HPV16+ cells – imaging, known kinase inhibitor set, EGFP/DsRed ratio (AID 1053116); conditions: GFP-p53 stability, stronger effect = higher value; EGFP object count: measured here: GFP-p53 positive objects count;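 note: cells exposed to compounds for 24 h at 37 °C before reading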
# Sequence of Cellular tumor antigen p53 (Homo sapiens) (P04637 whole entry, looked up): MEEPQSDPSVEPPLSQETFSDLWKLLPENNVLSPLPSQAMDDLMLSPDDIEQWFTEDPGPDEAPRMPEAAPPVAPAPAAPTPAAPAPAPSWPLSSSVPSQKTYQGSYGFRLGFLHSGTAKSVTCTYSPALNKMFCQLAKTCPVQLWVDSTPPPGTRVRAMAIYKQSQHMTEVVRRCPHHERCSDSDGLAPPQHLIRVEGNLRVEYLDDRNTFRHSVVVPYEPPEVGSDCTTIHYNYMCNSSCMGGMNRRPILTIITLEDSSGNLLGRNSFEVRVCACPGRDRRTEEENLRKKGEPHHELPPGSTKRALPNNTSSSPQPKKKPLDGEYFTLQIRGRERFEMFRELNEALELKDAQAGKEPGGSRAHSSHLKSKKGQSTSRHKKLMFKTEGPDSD
smiles,measurement,setting,value
COc1cc2ncn(-c3cc(OCc4ccccc4C(F)(F)F)c(C(N)=O)s3)c2cc1OC,percent of negative control (+Dex),[1],103% (inactive)
same,z-score,[1],-0.44
same,z-score,[2],0.57 (inactive)
same,z-score,[3],-0.405 (inactive)
same,fraction signal,[4],0.0355 (inactive)
same,remaining activity,[5],94.3% (inactive)
same,AC50,[6],1.48 µM (active)
same,AC50,[7],5.9 µM (active)
same,AC50,[8],14.8 µM (active)
same,AC50,[9],1.05 µM (active)
same,fold change,"[10]; stronger effect = lower value, cell number ratio, induced over uninduced",1.05 (inactive)
same,fold change,[10]; measured here: relative caspase fold change +Dox/-Dox,1.26
same,cell count,"[10]; measured here: total cells with miR-34 induction, stronger effect = lower value",1110
same,cell count,[10]; measured here: total cells without miR-34 induction,1060
same,z-score,"[11]; MELAS cybrid survival, CellTiter-Glo 48 h, stronger effect = higher value",-0.422 (inactive)
same,z-score,"[11]; Rieske KO mouse fibroblast survival, CellTiter-Glo 72 h",-0.574
same,z-score,[12],-0.495 (inactive)
COc1ccc(OC)c(C2=C(c3cn(C)c4ccccc34)C(=O)NC2=O)c1,liver cell % of control,[13],105%
same,parasite % of control,[13],22.1% (inactive)
same,percent of negative control (+Dex),[1],99% (inactive)
same,z-score,[1],-0.03
same,EGFP object count,[14],15
same,EGFP/DsRed ratio,[14],0.328 (inactive)
same,fraction signal,[4],-0.003 (inactive)
CC(=C1SC(=NCc2cccs2)NC1=O)c1ccc2ncccc2c1,liver cell % of control,[13],89.5%
same,parasite % of control,[13],33.7% (inactive)
same,percent of negative control (+Dex),[1],92.5% (inactive)
same,z-score,[1],-0.085
same,EGFP object count,[14],5
same,EGFP/DsRed ratio,[14],0.0357 (inactive)
same,fraction signal,[4],-0.009 (inactive)
Cn1cc(C2=C(c3cn(CCCCCSC(=N)N)c4ccccc34)C(=O)NC2=O)c2ccccc21,liver cell % of control,[13],88.1%
same,parasite % of control,[13],29.3% (inactive)
same,percent of negative control (+Dex),[1],99.5% (inactive)
same,z-score,[1],1.02
same,EGFP object count,[14],24.5
same,EGFP/DsRed ratio,[14],0.037 (inactive)
same,fraction signal,[4],-0.007 (inactive)
Nc1c(C(=O)c2cccc(CCS(N)(=O)=O)c2)cnn1-c1ccc(F)cc1,liver cell % of control,[13],92.4%
same,parasite % of control,[13],53.8% (inactive)
same,percent of negative control (+Dex),[1],105% (inactive)
same,z-score,[1],0.275
same,EGFP object count,[14],2
same,EGFP/DsRed ratio,[14],0.0563 (inactive)
same,fraction signal,[4],0.0055 (inactive)
O=C1NC(=NC(CO)c2ccccc2)SC1=Cc1ccc2ncccc2c1 (stereo not drawn),liver cell % of control,[13],113% and 90.5%
same,parasite % of control,[13],71.9% (inactive) and 55.3% (inactive)
same,percent of negative control (+Dex),[1],102% (inactive) and 96% (inactive)
same,z-score,[1],0.925 and 0.08
same,EGFP object count,[14],4 and 5.5
same,EGFP/DsRed ratio,[14],0.088 (inactive) and 0.122 (inactive)
same,fraction signal,[4],-0.005 (inactive) and 0.0055 (inactive)
O=C1NC(=NCCc2ccc(Cl)cc2)SC1=Cc1ccc2ncccc2c1,liver cell % of control,[13],108%
same,parasite % of control,[13],53.8% (inactive)
same,percent of negative control (+Dex),[1],95% (inactive)
same,z-score,[1],0.425
same,EGFP object count,[14],6.5
same,EGFP/DsRed ratio,[14],0.259 (inactive)
same,fraction signal,[4],-0.0075 (inactive)
O=C1NC(=NCCc2ccccn2)SC1=Cc1ccc2ncccc2c1,liver cell % of control,[13],170%
same,parasite % of control,[13],32.1% (inactive)
same,percent of negative control (+Dex),[1],92.5% (inactive)
same,z-score,[1],0.025
same,EGFP object count,[14],5.5
same,EGFP/DsRed ratio,[14],0.134 (inactive)
same,fraction signal,[4],0.0055 (inactive)
Cn1cc(C2=C(c3cn(C)c4ccccc34)C(=O)NC2=O)c2ccccc21,liver cell % of control,[13],115%
same,parasite % of control,[13],66.6% (inactive)
same,percent of negative control (+Dex),[1],110% (inactive)
same,z-score,[1],-0.485
same,EGFP object count,[14],25.5
same,EGFP/DsRed ratio,[14],0.17 (inactive)
same,fraction signal,[4],-0.001 (inactive)
Cn1c(=O)c(Oc2ccc(F)cc2F)cc2cnc(NC3CCC(O)CC3)nc21 (stereo not drawn),liver cell % of control,[13],112%
same,parasite % of control,[13],60.3% (inactive)
same,percent of negative control (+Dex),[1],85% (inactive)
same,z-score,[1],-0.62
same,EGFP object count,[14],5
same,EGFP/DsRed ratio,[14],0.154 (inactive)
same,fraction signal,[4],-0.0095 (inactive)
Cn1cc(C2=C(c3cn(CCCO)c4ccccc34)C(=O)NC2=O)c2ccccc21,liver cell % of control,[13],101%
same,parasite % of control,[13],33.3% (inactive)
same,percent of negative control (+Dex),[1],115% (inactive)
same,z-score,[1],-0.1
same,EGFP object count,[14],9.5
same,EGFP/DsRed ratio,[14],0.221 (inactive)
same,fraction signal,[4],0.0055 (inactive)
Cn1c(-c2ccncc2)c(-c2ccc(F)cc2)c2ncccc21,liver cell % of control,[13],100%
same,parasite % of control,[13],44.7% (inactive)
same,percent of negative control (+Dex),[1],104% (inactive)
same,z-score,[1],1.04
same,EGFP object count,[14],3
same,EGFP/DsRed ratio,[14],0.0799 (inactive)
same,fraction signal,[4],-0.0005 (inactive)
Cn1cc(C2=C(c3ccccc3[N+](=O)[O-])C(=O)NC2=O)c2ccccc21,liver cell % of control,[13],80.1%
same,parasite % of control,[13],121% (inactive)
same,percent of negative control (+Dex),[1],147% (active)
same,z-score,[1],-1.21
same,EGFP object count,[14],19
same,EGFP/DsRed ratio,[14],0.315 (inactive)
same,fraction signal,[4],0.0035 (inactive)
CC(C)(O)CCc1cccc(C(=O)c2cnn(-c3ccc(F)cc3)c2N)c1,liver cell % of control,[13],105%
same,parasite % of control,[13],56.9% (inactive)
same,percent of negative control (+Dex),[1],110% (inactive)
same,z-score,[1],0.16
same,EGFP object count,[14],1.5
same,EGFP/DsRed ratio,[14],0.0442 (inactive)
same,fraction signal,[4],0.0185 (inactive)
N#Cc1cccc(C(=O)c2cnn(-c3ccc(F)cc3)c2N)c1,liver cell % of control,[13],102%
same,parasite % of control,[13],61.7% (inactive)
same,percent of negative control (+Dex),[1],114% (inactive)
same,z-score,[1],2.75
same,EGFP object count,[14],4.5
same,EGFP/DsRed ratio,[14],0.122 (inactive)
same,fraction signal,[4],0.01 (inactive)
Nc1c(C(=O)c2cccc(C(O)(CO)CO)c2)cnn1-c1ccc(F)cc1,liver cell % of control,[13],95.6%
same,parasite % of control,[13],51.5% (inactive)
same,percent of negative control (+Dex),[1],104% (inactive)
same,z-score,[1],0.905
same,EGFP object count,[14],3
same,EGFP/DsRed ratio,[14],0.0614 (inactive)
same,fraction signal,[4],0.0095 (inactive)
CN1CCN(c2ccc(Nc3nc(N)c(C(=O)c4ccc5c(c4)OCCO5)s3)cc2)CC1,liver cell % of control,[13],108%
same,parasite % of control,[13],46.7% (inactive)
same,percent of negative control (+Dex),[1],138% (inactive)
same,z-score,[1],3.58
same,EGFP object count,[14],4.5
same,EGFP/DsRed ratio,[14],0.151 (inactive)
same,fraction signal,[4],-0.018 (inactive)
Nc1c(C(=O)c2ccccc2)cnn1-c1ccc(F)cc1,liver cell % of control,[13],97.1%
same,parasite % of control,[13],76.7% (inactive)
same,percent of negative control (+Dex),[1],152% (active)
same,z-score,[1],5.57
same,EGFP object count,[14],5
same,EGFP/DsRed ratio,[14],0.17 (inactive)
same,fraction signal,[4],-0.0025 (inactive)
Cn1cc(C2=C(c3c4n(c5ccccc35)CCN(C(N)=S)C4)C(=O)NC2=O)c2ccccc21,liver cell % of control,[13],94.5%
same,parasite % of control,[13],22.4% (inactive)
same,percent of negative control (+Dex),[1],110% (inactive)
same,z-score,[1],-0.965
same,EGFP object count,[14],36.5
same,EGFP/DsRed ratio,[14],0.211 (inactive)
same,fraction signal,[4],-0.007 (inactive)

# — PubChem BioAssay
